Experimental data: PubChem BioAssay (Tox21)
“And” between values parts separate entries of the source, which are not always exact repeats. Equal entries are not always repeated. Records with an inconclusive call do not appear. The source made the active and inactive calls. Unless noted, the call rests on the fitted dose curve; in most records, active means well fitted curve in the direction sought with a large enough effect in the repeat runs; inconclusive means weak or mixed curves; inactive means no such curve, though single readings can be large; an effect the other way counts as inactive or inconclusive.

How the values were obtained:
[1] = qHTS assay for small molecule agonists of the p53 signaling pathway (AID 651631; calls by dose curve; further: nearly all actives have a fitted effect of over 15% in size)
In short: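 p53RE-bla HCT-116 cells; compounds 16 h, 37 °C; LiveBLAzer B/G FRET substrate 2 h RT; fluorescence intensity read-out, qHTS format.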

[2] = qHTS assay for small molecules that induce genotoxicity in human embryonic kidney cells expressing luciferase-tagged ATAD5 (AID 651632); further: nearly all actives have a fitted effect of over 15% in size; further: potency means the concentration at half of the fitted maximal effect
In short: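 ATAD5-luc HEK293T, 2,000 cells/well; cpd or DMSO pin-transferred; 16 hr, 37C/5% CO2; Amplite 30 min RT; luminescence.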

[3] = qHTS assay for small molecule agonists of the p53 signaling pathway - cell viability (AID 651633; calls by dose curve;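 further: p53RE-bla HCT reporter cells with a stable beta-lactamase p53 reporter; series mostly up to about 83 µM; nearly all actives have a fitted effect of over 30% in size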)
In short: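 p53RE-bla cells were treated with compound for 16 hours at 37 C. Cytotoxicity was then measured as CellTiter-Glo luminescence after 30 min at room temperature.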

[4] = qHTS assay for small molecules that induce genotoxicity in human embryonic kidney cells expressing luciferase-tagged ATAD5 - cell viability (AID 651634; calls by dose curve; further: nearly all actives have a fitted effect of over 25% in size)
In short: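 Fluorescence from CellTiter-Fluor, reporting protease activity within live cells, served as the viability read-out. HEK293T cells carrying luciferase-tagged ATAD5 had been treated with compound for 15.5 hr at 37C.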

[5] = qHTS assay for small molecule disruptors of the mitochondrial membrane potential - cell viability (AID 720634; calls by dose curve;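 further: human HepG2 liver cancer cells; series mostly up to about 83 µM; nearly all actives have a fitted effect of over 20% in size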)
In short: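 Cells: HepG2, 2,000/well, attached overnight. Compound 1 hr, 37 C/5% CO2. +m-MPI dye, +CellTiter-Glo 30 min RT. Readout: luminescence (ATP).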

[6] = qHTS assay for small molecule disruptors of the mitochondrial membrane potential (AID 720635); further: potency means the concentration at half of the fitted maximal effect
In short: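 HepG2 cells exposed to compound 1 hr at 37C, then Mito-MPS dye 30 min. Ratio read of aggregate (540/590 nm) versus monomer (490/535 nm) fluorescence.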

[7] = qHTS assay to test for compound auto fluorescence at 590 nm (red) in HepG2 cells (AID 720674)
In short: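 Fluorescence at 590 nm emission following 540 nm excitation was recorded from HepG2 wells one hour after compound transfer, with DMSO-only wells as vehicle and Rose Bengal sodium equivalency as the scale.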

[8] = qHTS assay to test for compound auto fluorescence at 535 nm (green) in HepG2 cells (AID 720675)
[9] = qHTS assay to test for compound auto fluorescence at 535 nm (green) in HEK293 cells (AID 720680)
[10] = qHTS assay to test for compound auto fluorescence at 460 nm (blue) in HEK293 cell free culture (AID 720681)
In short: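 Compounds were added to cell-free DMEM with 10% FBS and fluorescence read directly. The blue channel used 405 nm excitation and 460 nm emission, with triamterene as the reference fluorophore.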

[11] = qHTS assay to test for compound auto fluorescence at 590 nm (red) in HEK293 cell free culture (AID 720683)
In short: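 Cell-free wells of DMEM with 10% FBS received compound, and intrinsic fluorescence was read at excitation/emission 540/590 nm. Values expressed as equivalence to Rose Bengal sodium.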

[12] = qHTS assay to test for compound auto fluorescence at 590 nm (red) in HepG2 cell free culture (AID 720684)
In short: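 Compounds are added to culture medium (MEM, 10% FBS) lacking cells, then fluorescence is read at excitation 540 nm, emission 590 nm, with Rose Bengal sodium as the equivalency standard.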

[13] = qHTS assay to test for compound auto fluorescence at 460 nm (blue) in HepG2 cell free culture (AID 720685)
In short: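 Compound (23 nL) or DMSO pinned into cell-free MEM with 10% FBS; blue fluorescence read at 405/460 nm excitation/emission, expressed as auto-fluorescence equivalency to triamterene.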

[14] = qHTS assay to test for compound auto fluorescence at 535 nm (green) in HepG2 cell free culture (AID 720686)
[15] = qHTS assay to test for compound auto fluorescence at 460 nm (blue) in HepG2 cells (AID 720687)
In short: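 HepG2 cells in MEM with 10% FBS, attached overnight at 37 C, were exposed to compound or DMSO for 1 hr at 37 C, 5% CO2. Blue fluorescence was read at 405/460 nm, with triamterene as reference fluorophore.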

[16] = target: Glucocorticoid receptor (Homo sapiens) (UniProt P04150); test: qHTS assay to identify small molecule antagonists of the glucocorticoid receptor (GR) signaling pathway (AID 720692; active means well fitted inhibition curve with a large enough effect in the signal ratio in the repeat runs, not every such curve was filed as active; the % refers to the signal ratio)
In short: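 HeLa GR-bla cells; cmpd + dex 5 nM final, 18 h 37 C; LiveBLAzer B/G FRET substrate 2 h RT; fluorescence intensity read. Antagonist mode, qHTS.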

[17] = qHTS assay to test for compound auto fluorescence at 460 nm (blue) in HEK293 cells (AID 720678)
In short: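 Cells were seeded and left to adhere for 4-5 hr at 37C. Compounds were then pin-transferred. After an overnight incubation at 37C under 5% CO2, intrinsic fluorescence at 405/460 nm was measured and referenced to triamterene.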

[18] = qHTS assay to test for compound auto fluorescence at 590 nm (red) in HEK293 cells (AID 720679)
In short: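 Each well held 2,000 HEK293 cells in medium containing 10% dialyzed FBS. Following 4-5 hr attachment at 37C, 23 nL test compound or DMSO was added; plates sat overnight, and red fluorescence (540/590nm) was recorded.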

[19] = qHTS assay to test for compound auto fluorescence at 535 nm (green) in HEK293 cell free culture (AID 720682)
In short: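 Cell-free medium (DMEM, 10% FBS) receives compound or DMSO by pintool. Plate read directly at Ex 485/Em 535 nm. Signal converted to fluorescein equivalency.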

[20] = target: Glucocorticoid receptor (Homo sapiens) (UniProt P04150); test: qHTS assay to identify small molecule agonists of the glucocorticoid receptor (GR) signaling pathway (AID 720691; active means well fitted activation curve with a large enough effect in the signal ratio in the repeat runs, not every such curve was filed as active; the % refers to the signal ratio)
In short: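 Fluorescence intensity from LiveBLAzer B/G FRET substrate (2 h, room temperature) reports beta-lactamase expression driven by the glucocorticoid response element in GR-bla HeLa cells after 18 h compound exposure at 37 C.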
On the % scale 0 is the no-effect control and ±100 the full control effect.

Glucocorticoid receptor (Homo sapiens), sequence (P04150 whole entry, looked up): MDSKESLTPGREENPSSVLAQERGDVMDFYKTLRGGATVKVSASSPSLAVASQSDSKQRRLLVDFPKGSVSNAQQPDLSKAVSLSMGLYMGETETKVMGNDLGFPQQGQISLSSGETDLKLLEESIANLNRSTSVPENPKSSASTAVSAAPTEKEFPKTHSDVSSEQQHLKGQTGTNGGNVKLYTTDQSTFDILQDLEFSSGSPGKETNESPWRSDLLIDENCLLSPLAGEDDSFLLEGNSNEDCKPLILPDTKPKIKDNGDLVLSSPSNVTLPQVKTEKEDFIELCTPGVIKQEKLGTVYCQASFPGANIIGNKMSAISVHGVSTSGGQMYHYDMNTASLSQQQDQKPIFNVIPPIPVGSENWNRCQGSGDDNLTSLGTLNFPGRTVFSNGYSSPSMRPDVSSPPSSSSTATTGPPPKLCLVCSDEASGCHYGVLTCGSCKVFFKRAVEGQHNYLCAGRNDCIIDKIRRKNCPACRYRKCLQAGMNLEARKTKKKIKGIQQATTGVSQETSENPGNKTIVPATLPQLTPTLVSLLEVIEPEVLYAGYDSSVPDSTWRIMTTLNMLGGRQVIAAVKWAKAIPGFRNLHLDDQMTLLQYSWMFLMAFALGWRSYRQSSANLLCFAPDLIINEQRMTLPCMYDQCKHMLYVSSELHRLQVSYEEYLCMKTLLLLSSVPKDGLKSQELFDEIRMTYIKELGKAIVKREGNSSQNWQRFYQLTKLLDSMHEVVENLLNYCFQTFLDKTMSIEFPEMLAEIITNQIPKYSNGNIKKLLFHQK

C=CC(C)(O)CC/C=C(\C)CCC=C(C)C (stereo unspecified)
active: Potency [6] 12.4 µM and 27.3 µM
inactive: Potency [1] | Potency [2] | Potency [3] | Potency [4] | Potency [5] | outcome [7] | outcome [8] | outcome [9] | outcome [10] | outcome [11] | outcome [12] | outcome [13] | outcome [14] | outcome [15] | Potency [16]

CN(CC1(C)CCCO1)S(=O)(=O)c1ccc(Cl)c(S(N)(=O)=O)c1 (stereo unspecified)
inactive: Potency [1] | Potency [2] | Potency [3] | Potency [4] | Potency [5] | Potency [6] | outcome [8] | outcome [17] | outcome [18] | outcome [9] | outcome [10] | outcome [19] | outcome [11] | outcome [12] | outcome [13] | outcome [14] | outcome [15]

CC(C)(C)c1ccc(OC(=O)c2ccccc2O)cc1
active: Potency [2] 21.7 µM | Potency [6] 24.3 µM
inactive: Potency [1] | Potency [3] | Potency [4] | Potency [5] | outcome [8] | outcome [17] | outcome [18] | outcome [9] | outcome [10] | outcome [19] | outcome [11] | outcome [12] | outcome [13] | outcome [14] | outcome [15] | Potency [20] | Potency [16]

Oc1ccccc1C=NCc1ccccc1
inactive: Potency [1] | Potency [2] | Potency [3] | Potency [4] | Potency [5] | outcome [8] | outcome [17] | outcome [18] | outcome [9] | outcome [19] | outcome [11] | outcome [12] | outcome [13] | outcome [14] | outcome [15] | Potency [16]
active: Potency [6] 21.1 µM

CCOc1ccccc1N
inactive: Potency [1] | Potency [2] | Potency [3] | Potency [4] | Potency [5] | Potency [6] | outcome [8] | outcome [17] | outcome [9] | outcome [10] | outcome [19] | outcome [11] | outcome [12] | outcome [13] | outcome [14] | outcome [15] | Potency [20] | Potency [16]

NC(Cc1ccc(F)cc1)C(=O)O (stereo unspecified)
inactive: activation [1] -4.8% [at 8.3 µM] | activation [2] 3.53% [at 8.08 µM] | activity change, negative = cytotoxicity [3] 33% [at 8.08 µM] | activity, negative = cytotoxicity [4] 10.7% [at 8.08 µM] | activity change, negative = cytotoxicity [5] -3.31% [at 8.08 µM] | fluorescence, relative to Rose Bengal [7] 0.0373% [at 3.72 µM] | fluorescence, % of fluorescein control [8] -0.0482% [at 3.72 µM] | fluorescence, % of triamterene [17] -0.105% [at 3.72 µM] | fluorescence, % of fluorescent control [18] 0.0934% [at 3.72 µM] | fluorescence, % of fluorescein [9] 0.0426% [at 3.72 µM] | fluorescence, % of fluorescent control [10] -0.189% [at 3.72 µM] | fluorescence, % of fluorescent control [11] 0.0018% [at 3.72 µM] | fluorescence, % of Rose Bengal [12] -0.117% [at 3.72 µM] | fluorescence, % of fluorescent control [13] -0.0373% [at 3.72 µM] | fluorescence, % of fluorescein control [14] -0.0064% [at 3.72 µM] | fluorescence, % of fluorescent control [15] -0.0921% [at 3.72 µM]

CC(CNC1CCCCC1)OC(=O)c1ccccc1 (stereo unspecified)
inactive: Potency [1] | Potency [2] | Potency [3] | Potency [4] | Potency [5] | fluorescence, relative to Rose Bengal [7] -0.352% [at 18.6 µM] | fluorescence, % of fluorescein control [8] 0.0399% [at 18.6 µM] | fluorescence, % of triamterene [17] 0.0231% [at 18.6 µM] | fluorescence, % of fluorescent control [18] 0.178% [at 18.6 µM] | fluorescence, % of fluorescein [9] 0.0598% [at 18.6 µM] | fluorescence, % of fluorescent control [10] 0.0629% [at 18.6 µM] | activity change [19] 0.0004% [at 18.6 µM] | fluorescence, % of fluorescent control [11] -0.008% [at 18.6 µM] | fluorescence, % of Rose Bengal [12] 0.136% [at 18.6 µM] | fluorescence, % of fluorescent control [13] -0.0346% [at 18.6 µM] | fluorescence, % of fluorescein control [14] -0.0274% [at 18.6 µM] | fluorescence, % of fluorescent control [15] -0.124% [at 18.6 µM] | Potency [20] | Potency [16]

CCc1cc(Cl)c(OC)c(C(=O)NC[C@@H]2CCCN2CC)c1O
inactive: Potency [1] | Potency [2] | Potency [3] | Potency [4] | Potency [5] | outcome [7] | outcome [8] | outcome [17] | outcome [18] | outcome [9] | outcome [19] | outcome [11] | outcome [12] | outcome [13] | outcome [14] | outcome [15] | Potency [16]

CC1(C)O[C@@H]2C[C@H]3[C@@H]4CCC5=CC(=O)CC[C@]5(C)[C@@]4(F)[C@@H](O)C[C@]3(C)[C@]2(C(=O)CCl)O1
active: Potency [6] 8.04 µM
inactive: Potency [1] | Potency [2] | Potency [3] | Potency [4] | Potency [5] | fluorescence, % of fluorescein control [8] -0.093% [at 18.6 µM] | fluorescence, % of fluorescent control [18] -0.0534% [at 18.6 µM] | fluorescence, % of fluorescein [9] -0.0811% [at 18.6 µM] | fluorescence, % of fluorescent control [10] -0.106% [at 18.6 µM] | activity change [19] 0.0954% [at 18.6 µM] | fluorescence, % of fluorescent control [11] -0.0463% [at 18.6 µM] | fluorescence, % of Rose Bengal [12] 0.173% [at 18.6 µM] | fluorescence, % of fluorescent control [13] 0.0173% [at 18.6 µM] | fluorescence, % of fluorescein control [14] 0.0501% [at 18.6 µM]

O=C1C=CC(=O)O1
inactive: Potency [1] | Potency [2] | Potency [3] | Potency [4] | Potency [5] | outcome [7] | outcome [8] | outcome [17] | outcome [18] | outcome [9] | outcome [10] | outcome [19] | outcome [11] | outcome [12] | outcome [13] | outcome [14] | outcome [15] | Potency [20] | Potency [16]

CC/C=C\CCOC(=O)C(C)C
inactive: Potency [1] | Potency [2] | Potency [3] | Potency [4] | Potency [5] | outcome [7] | outcome [8] | outcome [17] | outcome [18] | outcome [9] | outcome [19] | outcome [11] | outcome [12] | outcome [13] | outcome [14] | outcome [15] | Potency [20]

O=S(=O)(O)C(F)(F)F
inactive: Potency [1] | Potency [2] | Potency [3] | Potency [4] | Potency [5] | outcome [7] | outcome [8] | outcome [17] | outcome [18] | outcome [9] | outcome [10] | outcome [19] | outcome [11] | outcome [12] | outcome [13] | outcome [14] | outcome [15] | Potency [20]

CC1=C(O)C(=O)OC1C (stereo unspecified)
inactive: Potency [1] | Potency [2] | Potency [3] | Potency [4] | Potency [5] | Potency [6] | outcome [8] | outcome [18] | outcome [9] | outcome [10] | outcome [19] | outcome [11] | outcome [12] | outcome [13] | outcome [14] | outcome [15] | Potency [20] | Potency [16]
